Measurements published in PubChem BioAssay AID2073 (Sanford-Burnham Center for Chemical Genomics, 2009).
Several values for one entry are separate records, joined by “and”; a condition that tells them apart may be missing. Identical values can stand only once. In all, about 290,000 compounds went through this assay and about 570 (0.2%) were called active. Another 1% or so got no clear call; they are omitted. No stated cut-off is given here; in the data, active means inhibition mostly above about 51% (no sharp cut-off); inconclusive means no clear call, values can overlap the other calls; inactive means mostly below about 53%. The list comes from a sample in which actives are over-represented; it also holds similar structures and randomly drawn compounds.

Biological target: Voltage-dependent N-type calcium channel subunit alpha-1B (Homo sapiens) (UniProt Q00975)
Sequence (Q00975 whole entry, looked up): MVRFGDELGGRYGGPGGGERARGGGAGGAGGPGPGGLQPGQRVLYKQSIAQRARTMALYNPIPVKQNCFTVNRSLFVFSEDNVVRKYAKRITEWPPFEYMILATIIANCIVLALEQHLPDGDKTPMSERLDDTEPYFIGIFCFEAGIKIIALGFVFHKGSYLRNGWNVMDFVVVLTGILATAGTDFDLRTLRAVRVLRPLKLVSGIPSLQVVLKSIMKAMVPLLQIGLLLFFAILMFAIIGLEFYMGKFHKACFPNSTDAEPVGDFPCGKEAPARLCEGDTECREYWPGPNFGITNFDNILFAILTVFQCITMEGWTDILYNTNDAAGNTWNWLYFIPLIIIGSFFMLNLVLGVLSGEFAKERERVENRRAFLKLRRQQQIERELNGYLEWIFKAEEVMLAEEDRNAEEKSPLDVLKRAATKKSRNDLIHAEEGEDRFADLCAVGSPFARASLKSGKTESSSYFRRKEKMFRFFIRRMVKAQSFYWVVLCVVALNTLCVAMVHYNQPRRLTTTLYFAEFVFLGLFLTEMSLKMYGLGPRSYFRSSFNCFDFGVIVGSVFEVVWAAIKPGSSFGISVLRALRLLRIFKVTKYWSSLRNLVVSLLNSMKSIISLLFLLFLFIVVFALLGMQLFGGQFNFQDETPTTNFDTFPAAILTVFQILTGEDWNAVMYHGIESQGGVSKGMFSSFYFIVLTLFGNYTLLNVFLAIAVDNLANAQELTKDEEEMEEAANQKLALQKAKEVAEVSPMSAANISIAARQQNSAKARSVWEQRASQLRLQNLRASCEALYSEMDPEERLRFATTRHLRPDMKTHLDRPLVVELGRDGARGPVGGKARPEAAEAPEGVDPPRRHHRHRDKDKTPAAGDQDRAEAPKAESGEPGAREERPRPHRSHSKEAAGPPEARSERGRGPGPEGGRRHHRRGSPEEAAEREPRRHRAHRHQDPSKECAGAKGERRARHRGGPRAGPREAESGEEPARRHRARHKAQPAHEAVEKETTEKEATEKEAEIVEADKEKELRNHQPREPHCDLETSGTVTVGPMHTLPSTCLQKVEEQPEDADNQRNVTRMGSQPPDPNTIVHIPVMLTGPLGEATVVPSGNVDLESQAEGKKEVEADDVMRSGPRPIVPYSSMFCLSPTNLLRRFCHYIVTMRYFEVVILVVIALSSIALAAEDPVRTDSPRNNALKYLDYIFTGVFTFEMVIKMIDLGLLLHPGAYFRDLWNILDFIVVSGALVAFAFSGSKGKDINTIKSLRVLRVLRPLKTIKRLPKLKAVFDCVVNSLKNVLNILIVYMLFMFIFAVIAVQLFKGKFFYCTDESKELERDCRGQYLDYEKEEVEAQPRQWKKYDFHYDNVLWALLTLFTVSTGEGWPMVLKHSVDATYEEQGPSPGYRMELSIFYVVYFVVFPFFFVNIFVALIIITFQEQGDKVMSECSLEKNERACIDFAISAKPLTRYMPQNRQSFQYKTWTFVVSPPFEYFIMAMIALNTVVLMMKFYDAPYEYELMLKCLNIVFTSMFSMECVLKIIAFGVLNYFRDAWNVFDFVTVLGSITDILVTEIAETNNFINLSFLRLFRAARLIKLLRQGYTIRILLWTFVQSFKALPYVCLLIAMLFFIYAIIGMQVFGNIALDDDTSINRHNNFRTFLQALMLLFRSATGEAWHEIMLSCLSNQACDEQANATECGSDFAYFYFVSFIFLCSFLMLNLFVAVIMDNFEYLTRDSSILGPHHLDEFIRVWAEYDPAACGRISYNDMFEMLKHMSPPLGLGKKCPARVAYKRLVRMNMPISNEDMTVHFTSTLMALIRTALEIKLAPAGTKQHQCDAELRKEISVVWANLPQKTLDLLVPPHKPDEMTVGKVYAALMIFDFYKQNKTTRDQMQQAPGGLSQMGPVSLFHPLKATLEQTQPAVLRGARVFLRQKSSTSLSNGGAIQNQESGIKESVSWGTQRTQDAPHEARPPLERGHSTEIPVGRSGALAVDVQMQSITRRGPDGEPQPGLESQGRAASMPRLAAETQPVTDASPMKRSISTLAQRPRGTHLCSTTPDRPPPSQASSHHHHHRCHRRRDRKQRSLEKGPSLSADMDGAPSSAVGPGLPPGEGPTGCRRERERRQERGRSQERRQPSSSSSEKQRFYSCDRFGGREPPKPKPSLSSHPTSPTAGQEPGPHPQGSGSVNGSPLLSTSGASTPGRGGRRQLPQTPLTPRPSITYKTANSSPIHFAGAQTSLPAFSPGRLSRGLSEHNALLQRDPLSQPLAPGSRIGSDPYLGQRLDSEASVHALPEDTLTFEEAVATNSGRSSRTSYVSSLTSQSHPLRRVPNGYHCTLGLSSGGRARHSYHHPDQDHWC
Assay: disruptors of CaV2.2 binding to Mint1 – biochemical, HTRF (AID 2073)
Conditions: HTRF protein-protein interaction, Mint1-CaV2.2, at 20 µM, stronger effect = higher value
[1] = measured here: average of repeat tests

Row | Structure (SMILES) | inhibition | inhibition [1]
1 | C=CCN=C(NC#N)SCC(=O)NCc1ccccc1 | 2.2% (inactive) | 
2 | Oc1ccc(Cl)cc1C=Nc1ccc2c3c(cccc13)CC2 | 50.4% (inactive) | 11.1%
3 | Cc1cc(C(=O)COc2cccnc2[N+](=O)[O-])c(C)n1Cc1ccco1 | 78.9% (active) | 
4 | CC(=O)Nc1ccc(/C=N/Nc2ccc(C(=O)c3c(C)cc4ccccn34)cc2[N+](=O)[O-])cc1 | 50.4% (inactive) | 29.6%
5 | O=c1cc(/N=C/c2coc3c(ccc4ccccc43)c2=O)[nH]c(=S)[nH]1 | 52.9% (active) | 
6 | COc1ccc2c(c1)CCc1cc(C(=O)N3CCN(c4ccc(N5CCOCC5)nn4)CC3)sc1-2 | 13.6% (inactive) | 
7 | C/C(=N\NC(=O)c1cccs1)c1ccc(C(=O)O)s1 | 12.5% (inactive) | 
8 | Cc1ccc(Nc2nc(-c3ccc(S(=O)(=O)N4CCCC4)cc3)cs2)cc1C | 36.3% (inactive) | 
9 | Cc1ccc(C(=O)N(CC(=O)NC2CCCC2)c2ccc3c(c2)OCCO3)s1 | -11% (inactive) | 
10 | COc1ccc(/C=C2\SC(N3CCCCC3)=NC2=O)cc1 | 3.8% (inactive) | 
11 | COc1ccc(NC(=O)c2c(NC(=O)CCC(=O)O)sc3c2CCCCC3)cc1 | 63.8% (inactive) | 9.3%
12 | CC(/C=N/NC(=O)c1cc(-c2ccccc2)nc2ccccc12)=C\c1ccco1 | 52.6% (active) | 
13 | Cc1onc(-c2ccccc2)c1C(=O)OCC(=O)NCc1ccc(F)cc1 | -0.7% (inactive) | 
14 | N#Cc1c(N)sc(=S)c2c1CCN(Cc1ccccc1)C2 | 52.4% (active) | 
15 | C/C(=N\NC(N)=S)C1(C)CCCCC1 | 1.7% (inactive) | 
16 | Cc1ccccc1/C=C1\SC(=S)N(/N=C/c2cc([N+](=O)[O-])ccc2O)C1=O | 5.4% (inactive) | 
17 | Cc1ccc(Nc2nc(=O)c3cccnc3s2)cc1 | 2.2% (inactive) | 
18 | Cc1ccc(N2C(=O)N3[C@H](c4ccc(F)cc4)[C@@H]4C(=O)N(C5CCCCC5)C(=O)[C@@H]4[C@]3(C)C2=O)cc1 | 3.5% (inactive) | 
19 | CSc1nc(-c2ccc(C)cc2)[nH]c1S(=O)(=O)c1ccccc1 | -18.4% (inactive) | 
20 | COC(=O)C1C(=O)NC(SC)=C(C#N)C1c1ccccc1 (configuration not stated) | -20.5% (inactive) | 
21 | NC(=O)c1ccccc1NC(=O)CN1CCOCC1 | -0.5% (inactive) | 
22 | O=C(Nc1ccc2oc(-c3ccccc3Cl)nc2c1)c1ncn[nH]1 | 28.3% (inactive) | 
23 | S=C(Nc1cccnc1)Nc1cccc2cnccc12 | 79.7% (inactive) | 4.7%

Row | Structure (SMILES) | inhibition | inhibition [1]
24 | O=S(=O)(Cc1ccccc1)N1CCN(c2ncccn2)CC1 | 7.7% (inactive) | 
25 | Cc1[nH]cnc1C(=O)N/N=C/c1ccc([N+](=O)[O-])s1 | -7.6% (inactive) | 
26 | CCc1ccccc1N1CSC2=C(C#N)C(c3ccccc3F)CC(=O)N2C1 (configuration not stated) | 84.5% (active) | 
27 | Cc1ccc2c(Cl)cc(Cl)c(OCC(=O)NCc3ccco3)c2n1 | 56.6% (active) | 
28 | O=C(NCc1nnc2c(C(F)(F)F)cc(Cl)cn12)c1ccc2c(c1)OCO2 | 9% (inactive) | 
29 | CCOC(=O)c1cnn(-c2nc(-c3ccccc3)nc3c2COC(C)(C)C3)c1N | -0.5% (inactive) | 
30 | Nn1cnnc1N/N=C\c1ccc(-c2ccccc2[N+](=O)[O-])o1 | 62% (active) | 
31 | CCCSCCCNC(=O)c1cc2c(s1)CS(=O)(=O)C2 | 2% (inactive) | 
32 | N/C(Cc1cccc2ccccc12)=N\OC(=O)c1ccc(Br)o1 | 56.5% (active) | 
33 | CCOC(=O)c1nc2sc3c(c2c(=O)[nH]1)CCCC3 | 29.6% (inactive) and 12.3% (inactive) | 
34 | CCOC(=O)c1cc2c(N)c(C(=O)c3cc(C#N)c(SC)nc3C)sc2nc1C | 8.2% (inactive) | 
35 | CCOc1ccccc1-n1c(SCC(N)=O)nnc1-c1ccccc1 | -2.1% (inactive) | 
36 | COCCNC(=O)/C(C#N)=C/c1ccc(OCc2ccccc2)cc1 | -5.6% (inactive) | 
37 | CCn1c(SCC(=O)N2CCC(C)CC2)nc2c1c(=O)n(C)c(=O)n2C | 2.5% (inactive) | 
38 | COC(=O)c1ccccc1NC(=O)COc1ccc(S(=O)(=O)N2CCCC2)cc1C | 6.4% (inactive) | 
39 | O=C(O)CSC(C(=O)Nc1ccc(Br)cc1)c1ccc(Cl)cc1 (configuration not stated) | 9.9% (inactive) | 
40 | Cc1nc2ccc(S(=O)(=O)NCC(=O)NCc3ccc4c(c3)OCO4)cc2s1 | 15.2% (inactive) | 
41 | CNc1ccc(Br)cc(C(=O)/C=C/c2ccc(Cl)cc2Cl)c1=O | 52.7% (active) | 
42 | O=C1NC(=O)/C(=C\c2ccc(N3CCOCC3)o2)N1 | 71.7% (active) | 
43 | O=c1cc(/N=C/c2coc3cc(Br)ccc3c2=O)[nH]c(=S)[nH]1 | 14.4% (inactive) | 
44 | COC(c1ccccc1)c1nnc(CCC(=O)NCc2cccc(-n3cccn3)c2)o1 (configuration not stated) | 10.4% (inactive) | 
45 | Cc1cc(C)nc(Nc2ncc(O)n2-c2ccc(C)c(Cl)c2)n1 | 6% (inactive) | 
46 | CCCCCCc1ccc(N2C[C@H](CCCCC)[C@@H](CC(=O)NCc3ccc(OC)cc3)C2=O)cc1 | 10.1% (inactive) | 

Row | Structure (SMILES) | inhibition | inhibition [1]
47 | COc1cc(/C=C/c2ccc3cccc(O)c3n2)cc(OC)c1OC | 24.9% (inactive) | 
48 | CCOC(=O)c1cc2c(=O)n3ccccc3nc2n(Cc2ccco2)c1=NC(=O)c1ccc(OC)cc1 | 33.1% (inactive) | 
49 | O=C(COC(=O)c1ccc(NS(=O)(=O)c2cccs2)cc1)NCC1CCCO1 (configuration not stated) | -3% (inactive) | 
50 | O=C(O)c1cc(NCc2cccs2)ccc1N1CCOCC1 | 9.9% (inactive) | 
51 | Cn1c(N)c(C(=O)COC(=O)c2cc(-c3ccco3)nc3ccccc23)c(=O)n(Cc2ccccc2)c1=O | 58.1% (active) | 
52 | O=C(O)Cn1c(O)c(C=Nc2ccccc2)sc1=S | -17.7% (inactive) and -1.2% (inactive) | 
53 | CCN(CC)S(=O)(=O)c1cc(C(=O)OCC(=O)Nc2cccc(Br)c2)ccc1F | -2.8% (inactive) | 
54 | CC(=O)Nc1cc2c3c(c1)CCN3C(=O)CC2 | 0.4% (inactive) | 
55 | CCn1c(SCC(=O)NNC(=O)c2ccc(C)cc2)nnc1C1CC1 | 7.6% (inactive) | 
56 | COc1cccc2c(=O)c3cccc(N)c3[nH]c12 | 52.3% (active) | 
57 | NC(=O)COC(=O)c1cc(-c2ccco2)nc2ccccc12 | 14.1% (inactive) | 
58 | C(=C\c1ccco1)/c1nc2ccccc2[nH]1 | 65.6% (active) | 
59 | COc1cccc(N=c2oc3ccccc3cc2-c2nc3ccccc3[nH]2)c1 | 17.1% (inactive) | 
60 | O=C(Nc1ccc(S(=O)(=O)Nc2nccs2)cc1)c1ccc(F)cc1 | 11.1% (inactive) | 
61 | CCOC(=O)c1ccc(N=NN(C)C)cc1 | -7% (inactive) | 
62 | CCOc1cccc2sc(Nc3nc4ccc(NC(C)=O)cc4s3)nc12 | 28.4% (inactive) | 
63 | O=C(Nc1nnc(C2CC2)s1)C1CC(=O)N(c2ccc3c(c2)OCCO3)C1 (configuration not stated) | 12.6% (inactive) | 
64 | Cc1ccc(NC(=O)Nc2nnc(-c3ccncc3)s2)cc1C | 76.4% (active) | 
65 | O=C(NCc1ccccc1)c1sc(=S)n2c1[nH]c(=O)c1ccccc12 | -8.6% (inactive) | 
66 | Cc1nc2c(c(=O)n1Cc1ccco1)c1nc3ccccc3nc1n2Cc1ccccc1 | 50.6% (active) | 
67 | CN(C)[C@@H]1C(=O)C(C(N)=O)=C(O)[C@@]2(O)C(=O)C3=C(O)c4c(O)ccc(Cl)c4[C@@H](O)[C@H]3C[C@@H]12 | 56.1% (active) | 
68 | COc1ccc(-c2nn(-c3ccccc3)cc2C(=O)N/N=C/c2ccc([N+](=O)[O-])o2)cc1 | 50.6% (inactive) | 11.4%
69 | CCOC(=O)C1=C(O)c2ccccc2C(=O)/C1=C\c1ccc(C)cc1 | 49.4% (inactive) | 

Row | Structure (SMILES) | inhibition | inhibition [1]
70 | CC(=O)Nc1ccc(C(=O)Nc2ccc(S(=O)(=O)N3CCOCC3)cc2)cc1 | -1.1% (inactive) | 
71 | CC(=O)c1sc2nc(CSc3nnnn3-c3ccccc3)[nH]c(=O)c2c1C | 80.6% (active) | 
72 | Cc1nnc(NC(=O)Nc2cccc(Cl)c2)s1 | -1.9% (inactive) | 
73 | COCC(=O)NNC(=O)c1ccccc1OC | -3.5% (inactive) | 
74 | CCOC(=O)c1sc(NC(=O)CN2C(=O)NC3(CC(C)CC(C)(C)C3)C2=O)c(C(=O)OCC)c1C (configuration not stated) | 13.6% (inactive) | 
75 | CCC(C)(C)n1nnnc1C(c1ccc(Cl)cc1)N1CCN(C)CC1 (configuration not stated) | -3.8% (inactive) | 
76 | Cc1ccc2c(Cl)c(C(=O)NCC(c3ccco3)N3CCCC3)sc2c1 (configuration not stated) | 3% (inactive) | 
77 | O=C(Nc1ccccc1)c1ccc2nc(-c3ccco3)c(-c3ccco3)nc2c1 | 57.1% (inactive) | -4.3%
78 | OC1CNCc2cc3c(cc21)OCCO3 (configuration not stated) | -5.4% (inactive) | 
79 | COc1ccccc1C(=O)OCC(=O)NC1CCCC1 | 16.7% (inactive) | 
80 | O=C(Nc1cccc(S(=O)(=O)NC2=NCCCCC2)c1)c1cc(-c2ccco2)nc2ccccc12 | 40.5% (inactive) | 
81 | COc1ccc(/C=N/NC(=O)c2ccc(CN3C(=O)c4cccc5cccc3c45)cc2)cc1O | 71.7% (inactive) | 39.7%
82 | O=C1CSC(c2ccccc2)N1c1nnc(C23CC4CC(CC(C4)C2)C3)s1 (configuration not stated) | 1.5% (inactive) | 
83 | Oc1ccc(N=Nc2c(O)ccc3ccccc23)cc1 | -2.8% (inactive) | 
84 | CCOC(=O)c1ccc(-n2cncn2)nc1 | -2.2% (inactive) | 
85 | Cc1ccc2c(c1)C1C=CCC1C(C(=O)O)N2 (configuration not stated) | 39.2% (inactive) | 
86 | COc1cc(OC)c(C2CC(=O)N3CN(c4ccc(C)cc4)CSC3=C2C#N)cc1OC (configuration not stated) | 65.7% (inactive) | 14.9%
87 | Cc1ccc(C(=O)NCCc2nnc3ccc(SCC(=O)Nc4c(C)cc(C)cc4C)nn23)cc1 | 8.7% (inactive) | 
88 | CCc1ccc(C2CC(=O)N3CN(c4ccccc4)CSC3=C2C#N)cc1 (configuration not stated) | 88% (inactive) | 42.4%
89 | O=C(OCc1cc(=O)n2c(n1)sc1ccccc12)c1ccc(O)cc1O | 60.2% (active) | 
90 | O=C1CCCN1c1cc(Cl)ccc1Cl | -4.5% (inactive) | 
91 | NC(=S)n1[nH]c(-c2ccc([N+](=O)[O-])cc2)c(N=Nc2cccc(Cl)c2)c1=O | 64.1% (inactive) | 12.7%
92 | Oc1ccc(Br)cc1CNc1cnc2ccccc2c1 | 13.6% (inactive) | 
